Experimental data as given in the supplement of paper PMC11732987, “Enantioselective OTUD7B fragment discovery through chemoproteomics screening and high-throughput optimisation” (Communications Chemistry, 2025).

What was measured:
Experiment in all cases: log2 ratio of Biotin-Ahx-Ub-VS probe labelling (compound/DMSO); higher = less target engagement, active = hit call of the paper (q ≤ 0.05, log2 ratio ≤ -1)
Details in all cases: treatment time: 3 h
[1] = compound: CN(Cc1cccc(Br)c1)C(=O)CCl
Method in brief: (§1)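 HEK293T lysate (495 µg per sample, in Tris/CHAPS/IGEPAL buffer with protease inhibitors) was treated in triplicate with compound at 50 or 200 µM or with DMSO for 3 h. It was then treated with Biotin-Ahx-Ub-VS (0.5 µM final) for 1 h. Labelled DUBs were NeutrAvidin-enriched, digested with LysC and trypsin, and run by diaPASEF LC-MS/MS. Median-normalised label-free quantities gave average log2 ratios compound/DMSO by unpaired t-test, using proteins with ≥2 unique peptides.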

[2] = compound: CN(Cc1cccc(OCc2ccccc2C)c1)C(=O)CCl
Method in brief: as §1

[3] = compound: CN(Cc1ccccc1)C(=O)CCl
Method in brief: as §1

[4] = compound: COc1ccc(CN(C)C(=O)CCl)cc1
Method in brief: as §1

[5] = compound: COc1cccc(CN(CCCc2ccccc2)C(=O)CCl)c1
Method in brief: as §1

[6] = compound: ClCC(=O)N1CCc2cc(Cl)c(Cl)cc2C1
Method in brief: as §1

[7] = compound: ClCC(=O)N1CCc2nc(ncc2C1)-c1ccccc1
Method in brief: as §1

[8] = compound: ClCC(=O)N1CCc2nocc2C1
Method in brief: as §1

[9] = compound: ClCC(=O)N1CCc2scc(Br)c2C1
Method in brief: as §1

[10] = compound: ClCC(=O)NC(C1CCCC1)c1cccs1
Method in brief: as §1

[11] = compound: ClCC(=O)NC1CCCc2ccccc12
Method in brief: as §1

[12] = compound: ClCC(=O)NC1CCOc2ccc(Cl)cc12
Method in brief: as §1

[13] = compound: ClCC(=O)NC1CCSc2ccccc12
Method in brief: as §1

[14] = compound: ClCC(=O)N[C@H]1CCCc2ccccc12
Method in brief: as §1

[15] = compound: Fc1ccc(N2CCN(c3nc4c(CN(C(CCl)=O)CC4)cn3)CC2)cc1.Cl.Cl
Method in brief: as §1

Measured: log2 ratio of Biotin-Ahx-Ub-VS probe labelling

USP4 (UniProt Q13107)
Sequence of UniProt Q13107 (Q13107 whole entry): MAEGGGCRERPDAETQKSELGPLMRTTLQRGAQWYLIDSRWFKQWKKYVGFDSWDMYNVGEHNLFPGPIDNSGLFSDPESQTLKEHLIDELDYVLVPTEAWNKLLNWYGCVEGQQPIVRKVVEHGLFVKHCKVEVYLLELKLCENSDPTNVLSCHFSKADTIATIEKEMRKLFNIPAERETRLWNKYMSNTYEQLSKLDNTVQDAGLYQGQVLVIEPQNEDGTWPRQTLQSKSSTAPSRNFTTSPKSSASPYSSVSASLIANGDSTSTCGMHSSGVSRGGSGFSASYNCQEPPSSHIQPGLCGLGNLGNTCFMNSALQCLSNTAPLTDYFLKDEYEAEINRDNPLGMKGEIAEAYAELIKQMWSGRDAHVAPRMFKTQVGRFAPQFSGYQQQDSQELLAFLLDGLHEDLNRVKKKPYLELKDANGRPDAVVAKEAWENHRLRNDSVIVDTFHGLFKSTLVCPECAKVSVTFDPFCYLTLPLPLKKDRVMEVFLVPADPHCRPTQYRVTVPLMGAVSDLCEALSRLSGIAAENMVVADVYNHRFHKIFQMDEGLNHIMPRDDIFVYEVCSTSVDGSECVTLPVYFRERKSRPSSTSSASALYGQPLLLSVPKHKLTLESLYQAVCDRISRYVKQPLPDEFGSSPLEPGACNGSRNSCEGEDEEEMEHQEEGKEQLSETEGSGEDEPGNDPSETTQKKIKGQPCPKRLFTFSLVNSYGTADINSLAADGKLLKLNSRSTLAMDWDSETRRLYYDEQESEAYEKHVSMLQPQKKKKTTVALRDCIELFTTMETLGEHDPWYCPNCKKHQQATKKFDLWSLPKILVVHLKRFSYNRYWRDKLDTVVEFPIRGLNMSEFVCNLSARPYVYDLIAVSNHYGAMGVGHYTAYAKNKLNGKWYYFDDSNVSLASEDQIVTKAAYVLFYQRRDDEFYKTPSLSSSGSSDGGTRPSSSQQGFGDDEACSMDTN
inactive: [1]; compound concentration: 50uM -0.457 | [1]; compound concentration: 200uM 0.551 | [2]; compound concentration: 50uM 0.0716 | [3]; compound concentration: 50uM -0.596 | [3]; compound concentration: 200uM -0.256 | [4]; compound concentration: 50uM -0.643 | [4]; compound concentration: 200uM 0.475 | [5]; compound concentration: 50uM 0.418 | [5]; compound concentration: 200uM -0.294 | [6]; compound concentration: 50uM 0.245 | [7]; compound concentration: 50uM 0.281 | [8]; compound concentration: 50uM -0.605 | [8]; compound concentration: 200uM 0.447 | [9]; compound concentration: 50uM 0.067 | [9]; compound concentration: 200uM -0.445 | [10]; compound concentration: 200uM -0.493 | [11]; compound concentration: 50uM 0.337 | [11]; compound concentration: 200uM -0.155 | [12]; compound concentration: 50uM -0.21 | [12]; compound concentration: 200uM 0.596 | [13]; compound concentration: 50uM -0.0317 | [13]; compound concentration: 200uM -0.104 | [14]; compound concentration: 50uM -0.54 | [14]; compound concentration: 200uM -0.195 | [15]; compound concentration: 50uM -0.32 | [15]; compound concentration: 200uM 0.659
active: [2]; compound concentration: 200uM -1.72 | [6]; compound concentration: 200uM -1.88 | [7]; compound concentration: 200uM -1.65 | [10]; compound concentration: 50uM -1.38

ALG13 (UniProt Q9NP73)
Sequence of UniProt Q9NP73 (Q9NP73 whole entry): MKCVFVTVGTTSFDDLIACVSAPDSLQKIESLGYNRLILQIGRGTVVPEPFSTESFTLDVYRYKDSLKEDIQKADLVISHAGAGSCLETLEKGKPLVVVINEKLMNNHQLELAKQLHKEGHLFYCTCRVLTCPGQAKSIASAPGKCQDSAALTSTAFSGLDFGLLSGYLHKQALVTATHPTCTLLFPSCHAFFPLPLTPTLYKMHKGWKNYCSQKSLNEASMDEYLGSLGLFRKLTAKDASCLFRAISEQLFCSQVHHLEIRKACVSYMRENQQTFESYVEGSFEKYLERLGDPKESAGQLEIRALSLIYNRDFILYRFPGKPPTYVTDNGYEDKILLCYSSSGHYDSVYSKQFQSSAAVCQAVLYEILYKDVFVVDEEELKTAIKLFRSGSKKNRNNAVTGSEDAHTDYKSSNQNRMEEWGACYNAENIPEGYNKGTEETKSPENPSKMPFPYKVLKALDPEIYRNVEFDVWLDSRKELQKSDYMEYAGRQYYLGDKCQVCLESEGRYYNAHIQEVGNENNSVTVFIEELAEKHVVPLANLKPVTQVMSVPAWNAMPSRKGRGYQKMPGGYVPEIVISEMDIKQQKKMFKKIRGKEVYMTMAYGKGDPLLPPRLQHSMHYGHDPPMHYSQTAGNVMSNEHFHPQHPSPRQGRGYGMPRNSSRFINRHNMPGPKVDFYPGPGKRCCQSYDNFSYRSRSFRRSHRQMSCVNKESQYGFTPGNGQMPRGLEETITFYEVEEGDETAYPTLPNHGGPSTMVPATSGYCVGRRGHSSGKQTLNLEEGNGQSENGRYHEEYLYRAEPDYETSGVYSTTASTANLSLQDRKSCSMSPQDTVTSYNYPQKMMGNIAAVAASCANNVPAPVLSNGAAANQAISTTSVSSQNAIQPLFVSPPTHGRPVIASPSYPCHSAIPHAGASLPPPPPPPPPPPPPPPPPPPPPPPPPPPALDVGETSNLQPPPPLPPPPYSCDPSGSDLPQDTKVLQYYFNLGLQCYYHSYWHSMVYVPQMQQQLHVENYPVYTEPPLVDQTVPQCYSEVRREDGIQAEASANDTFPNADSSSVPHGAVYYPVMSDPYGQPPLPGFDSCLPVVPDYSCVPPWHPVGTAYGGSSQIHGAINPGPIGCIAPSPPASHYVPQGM
inactive: [1]; compound concentration: 50uM 0.0661 | [1]; compound concentration: 200uM -0.148 | [2]; compound concentration: 50uM 0.469 | [2]; compound concentration: 200uM -0.522 | [3]; compound concentration: 50uM 0.171 | [3]; compound concentration: 200uM 0.0619 | [4]; compound concentration: 50uM 0.45 | [4]; compound concentration: 200uM 0.0354 | [5]; compound concentration: 50uM 0.162 | [5]; compound concentration: 200uM -0.285 | [6]; compound concentration: 50uM 0.247 | [6]; compound concentration: 200uM 0.454 | [7]; compound concentration: 50uM 0.157 | [7]; compound concentration: 200uM -0.117 | [8]; compound concentration: 50uM 0.493 | [8]; compound concentration: 200uM -0.0466 | [9]; compound concentration: 50uM 0.393 | [9]; compound concentration: 200uM 0.369 | [10]; compound concentration: 50uM -0.273 | [10]; compound concentration: 200uM 0.0789 | [11]; compound concentration: 50uM 0.298 | [11]; compound concentration: 200uM 0.114 | [12]; compound concentration: 50uM 0.599 | [12]; compound concentration: 200uM 0.0386 | [13]; compound concentration: 50uM 0.273 | [13]; compound concentration: 200uM -0.0598 | [14]; compound concentration: 50uM 0.244 | [14]; compound concentration: 200uM 0.344 | [15]; compound concentration: 50uM 0.0824 | [15]; compound concentration: 200uM 0.24

UniProt Q9P2H5
Sequence of UniProt Q9P2H5 (Q9P2H5 whole entry): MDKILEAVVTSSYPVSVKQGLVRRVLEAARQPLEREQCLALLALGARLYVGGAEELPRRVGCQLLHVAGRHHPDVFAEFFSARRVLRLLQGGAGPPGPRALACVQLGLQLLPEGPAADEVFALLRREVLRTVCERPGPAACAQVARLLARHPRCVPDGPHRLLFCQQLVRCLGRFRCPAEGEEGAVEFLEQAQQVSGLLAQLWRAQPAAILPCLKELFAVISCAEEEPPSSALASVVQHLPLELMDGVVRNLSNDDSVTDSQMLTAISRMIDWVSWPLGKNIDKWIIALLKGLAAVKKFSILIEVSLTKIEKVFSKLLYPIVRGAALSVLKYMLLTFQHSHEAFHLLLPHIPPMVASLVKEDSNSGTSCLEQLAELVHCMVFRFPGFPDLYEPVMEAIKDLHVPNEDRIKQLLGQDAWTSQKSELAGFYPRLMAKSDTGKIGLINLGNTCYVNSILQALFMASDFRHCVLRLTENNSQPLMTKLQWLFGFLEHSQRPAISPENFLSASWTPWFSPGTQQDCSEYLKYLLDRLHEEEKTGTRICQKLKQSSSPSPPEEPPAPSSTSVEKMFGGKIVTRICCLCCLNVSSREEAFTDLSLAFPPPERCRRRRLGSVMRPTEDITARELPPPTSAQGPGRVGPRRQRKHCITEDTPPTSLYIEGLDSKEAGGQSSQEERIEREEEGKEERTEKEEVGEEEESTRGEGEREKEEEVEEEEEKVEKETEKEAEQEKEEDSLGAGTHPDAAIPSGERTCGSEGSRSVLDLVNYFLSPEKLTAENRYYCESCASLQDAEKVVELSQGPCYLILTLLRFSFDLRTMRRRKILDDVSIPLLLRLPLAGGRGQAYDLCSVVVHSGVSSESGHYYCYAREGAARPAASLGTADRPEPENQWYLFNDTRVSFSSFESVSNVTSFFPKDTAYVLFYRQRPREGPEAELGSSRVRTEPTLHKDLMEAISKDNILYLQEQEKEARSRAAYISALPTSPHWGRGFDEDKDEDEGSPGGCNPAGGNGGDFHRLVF
inactive: [1]; compound concentration: 50uM 0.0586 | [1]; compound concentration: 200uM -0.355 | [2]; compound concentration: 50uM -0.626 | [2]; compound concentration: 200uM -0.327 | [3]; compound concentration: 50uM -0.0969 | [3]; compound concentration: 200uM -0.154 | [4]; compound concentration: 50uM -0.301 | [4]; compound concentration: 200uM -0.182 | [5]; compound concentration: 50uM -0.114 | [5]; compound concentration: 200uM -0.29 | [6]; compound concentration: 50uM -0.263 | [6]; compound concentration: 200uM -0.82 | [7]; compound concentration: 50uM 0.133 | [7]; compound concentration: 200uM -0.449 | [8]; compound concentration: 50uM -0.415 | [8]; compound concentration: 200uM -0.273 | [9]; compound concentration: 50uM -0.192 | [9]; compound concentration: 200uM -0.595 | [10]; compound concentration: 50uM 0.156 | [10]; compound concentration: 200uM 0.0366 | [11]; compound concentration: 50uM -0.0608 | [11]; compound concentration: 200uM 0.0712 | [12]; compound concentration: 50uM -0.42 | [12]; compound concentration: 200uM -0.205 | [13]; compound concentration: 50uM 0.0602 | [13]; compound concentration: 200uM -0.0405 | [14]; compound concentration: 50uM -0.178 | [14]; compound concentration: 200uM -0.0371 | [15]; compound concentration: 50uM -0.262
active: [15]; compound concentration: 200uM -1.08

USP15 (UniProt Q9Y4E8)
Sequence of UniProt Q9Y4E8 (Q9Y4E8 whole entry): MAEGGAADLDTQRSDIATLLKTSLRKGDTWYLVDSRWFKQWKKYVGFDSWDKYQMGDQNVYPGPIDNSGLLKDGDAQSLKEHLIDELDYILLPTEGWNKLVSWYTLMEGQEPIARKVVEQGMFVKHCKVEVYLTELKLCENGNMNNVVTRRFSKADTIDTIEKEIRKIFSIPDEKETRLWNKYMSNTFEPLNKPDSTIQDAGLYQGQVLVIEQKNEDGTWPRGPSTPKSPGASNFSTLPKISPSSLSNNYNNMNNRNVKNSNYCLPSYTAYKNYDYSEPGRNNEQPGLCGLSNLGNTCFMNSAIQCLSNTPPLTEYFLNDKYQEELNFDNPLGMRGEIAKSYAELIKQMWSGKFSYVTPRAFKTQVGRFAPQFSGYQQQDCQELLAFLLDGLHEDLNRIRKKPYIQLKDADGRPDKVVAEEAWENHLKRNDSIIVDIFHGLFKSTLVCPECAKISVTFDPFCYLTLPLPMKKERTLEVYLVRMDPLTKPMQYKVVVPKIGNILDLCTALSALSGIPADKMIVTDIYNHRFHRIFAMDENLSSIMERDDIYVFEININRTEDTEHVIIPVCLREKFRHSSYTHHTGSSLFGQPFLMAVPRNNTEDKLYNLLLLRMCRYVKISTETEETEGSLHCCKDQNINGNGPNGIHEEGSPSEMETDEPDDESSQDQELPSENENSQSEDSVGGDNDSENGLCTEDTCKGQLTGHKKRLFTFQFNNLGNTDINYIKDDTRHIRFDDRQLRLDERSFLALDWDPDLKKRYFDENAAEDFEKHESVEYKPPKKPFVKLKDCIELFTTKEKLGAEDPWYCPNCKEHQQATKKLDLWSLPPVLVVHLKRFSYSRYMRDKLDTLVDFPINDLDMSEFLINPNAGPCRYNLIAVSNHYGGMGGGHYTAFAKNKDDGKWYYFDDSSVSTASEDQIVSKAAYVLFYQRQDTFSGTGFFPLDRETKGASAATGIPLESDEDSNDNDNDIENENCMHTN
inactive: [1]; compound concentration: 50uM -0.321 | [1]; compound concentration: 200uM -0.664 | [2]; compound concentration: 50uM -0.611 | [2]; compound concentration: 200uM -0.533 | [3]; compound concentration: 50uM -0.368 | [3]; compound concentration: 200uM -0.462 | [4]; compound concentration: 50uM -0.242 | [4]; compound concentration: 200uM -0.334 | [5]; compound concentration: 50uM -0.289 | [5]; compound concentration: 200uM -0.43 | [6]; compound concentration: 50uM -0.407 | [7]; compound concentration: 50uM -0.105 | [8]; compound concentration: 50uM -0.404 | [8]; compound concentration: 200uM -0.641 | [9]; compound concentration: 50uM -0.779 | [10]; compound concentration: 50uM 0.0422 | [10]; compound concentration: 200uM -0.0218 | [11]; compound concentration: 50uM -0.0996 | [11]; compound concentration: 200uM -0.0168 | [12]; compound concentration: 50uM -0.328 | [12]; compound concentration: 200uM -0.255 | [13]; compound concentration: 50uM 0.00954 | [13]; compound concentration: 200uM -0.189 | [14]; compound concentration: 50uM -0.0873 | [14]; compound concentration: 200uM -0.249 | [15]; compound concentration: 50uM -0.441
active: [6]; compound concentration: 200uM -1.85 | [7]; compound concentration: 200uM -1.06 | [9]; compound concentration: 200uM -1.88 | [15]; compound concentration: 200uM -1.58

UniProt O00487
Sequence of UniProt O00487 (O00487 whole entry): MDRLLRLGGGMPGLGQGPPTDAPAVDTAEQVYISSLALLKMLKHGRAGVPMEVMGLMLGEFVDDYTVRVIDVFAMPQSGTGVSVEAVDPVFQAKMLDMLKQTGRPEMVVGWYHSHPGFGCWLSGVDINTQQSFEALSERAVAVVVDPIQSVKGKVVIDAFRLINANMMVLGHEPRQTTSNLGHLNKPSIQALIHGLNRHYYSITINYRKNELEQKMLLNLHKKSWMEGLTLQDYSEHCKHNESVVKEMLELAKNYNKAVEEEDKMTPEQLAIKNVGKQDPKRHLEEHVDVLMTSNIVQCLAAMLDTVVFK
inactive: [1]; compound concentration: 50uM -0.27 | [1]; compound concentration: 200uM -0.709 | [2]; compound concentration: 50uM -0.154 | [2]; compound concentration: 200uM -0.202 | [3]; compound concentration: 50uM -0.0192 | [3]; compound concentration: 200uM 0.243 | [4]; compound concentration: 50uM -0.0826 | [4]; compound concentration: 200uM -0.0205 | [5]; compound concentration: 50uM 0.102 | [5]; compound concentration: 200uM 0.0842 | [6]; compound concentration: 50uM -0.325 | [6]; compound concentration: 200uM -0.335 | [7]; compound concentration: 50uM -0.128 | [7]; compound concentration: 200uM 0.13 | [8]; compound concentration: 50uM -0.239 | [8]; compound concentration: 200uM -0.187 | [9]; compound concentration: 50uM -0.175 | [9]; compound concentration: 200uM -0.724 | [10]; compound concentration: 50uM -0.101 | [10]; compound concentration: 200uM -0.0832 | [11]; compound concentration: 50uM -0.451 | [11]; compound concentration: 200uM -0.117 | [12]; compound concentration: 50uM -0.207 | [12]; compound concentration: 200uM 0.0311 | [13]; compound concentration: 50uM 0.124 | [13]; compound concentration: 200uM -0.15 | [14]; compound concentration: 50uM -0.0195 | [14]; compound concentration: 200uM -0.0757 | [15]; compound concentration: 50uM 0.285 | [15]; compound concentration: 200uM 0.135

USP12 (UniProt O75317)
Sequence of UniProt O75317 (O75317 whole entry): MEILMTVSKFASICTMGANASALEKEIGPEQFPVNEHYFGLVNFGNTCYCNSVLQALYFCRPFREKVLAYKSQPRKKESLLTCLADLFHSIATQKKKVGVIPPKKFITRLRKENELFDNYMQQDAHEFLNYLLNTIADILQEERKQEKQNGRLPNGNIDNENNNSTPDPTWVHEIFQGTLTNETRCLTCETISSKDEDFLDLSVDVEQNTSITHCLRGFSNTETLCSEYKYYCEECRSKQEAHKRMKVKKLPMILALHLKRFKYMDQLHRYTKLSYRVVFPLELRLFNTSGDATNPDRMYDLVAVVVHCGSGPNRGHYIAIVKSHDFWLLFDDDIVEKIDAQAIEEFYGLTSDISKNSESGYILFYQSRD
inactive: [1]; compound concentration: 50uM -0.144 | [1]; compound concentration: 200uM -0.188 | [2]; compound concentration: 50uM -0.484 | [2]; compound concentration: 200uM -0.602 | [3]; compound concentration: 50uM -0.0519 | [3]; compound concentration: 200uM -0.89 | [4]; compound concentration: 50uM -0.0378 | [4]; compound concentration: 200uM -0.439 | [5]; compound concentration: 50uM -0.477 | [5]; compound concentration: 200uM -0.852 | [6]; compound concentration: 50uM -0.202 | [7]; compound concentration: 50uM 0.154 | [7]; compound concentration: 200uM -0.813 | [8]; compound concentration: 50uM -0.195 | [8]; compound concentration: 200uM -0.415 | [9]; compound concentration: 50uM 0.0837 | [9]; compound concentration: 200uM -0.475 | [10]; compound concentration: 50uM 0.0281 | [10]; compound concentration: 200uM -0.0926 | [11]; compound concentration: 50uM -0.289 | [11]; compound concentration: 200uM -0.199 | [12]; compound concentration: 50uM -0.354 | [12]; compound concentration: 200uM -0.202 | [13]; compound concentration: 50uM -0.191 | [13]; compound concentration: 200uM -0.363 | [14]; compound concentration: 50uM -0.253 | [14]; compound concentration: 200uM -0.148 | [15]; compound concentration: 50uM -0.289
active: [6]; compound concentration: 200uM -2.18 | [15]; compound concentration: 200uM -1.16
